Laboratory results from PubChem BioAssay (Tox21).
Calls of active or inactive are those of the source. Unless noted, calls follow the shape of the dose curve; as a rule, active = well fitted curve in the direction sought with a large enough effect in the repeat runs; inconclusive = weak or mixed curves; inactive = no such curve, though single readings can be large; an effect the other way counts as inactive or inconclusive.

Columns and labels:
[1] = qHTS assay to identify small molecule antagonists of the estrogen receptor alpha (ER-alpha) signaling pathway - cell viability counter screen (AID 743074; calls by dose curve; also: nearly all actives have a fitted effect of over 45% in size; also: potency is read from the fitted curve at half-maximal effect)
[2] = qHTS assay to identify small molecule antagonists of the estrogen receptor alpha (ER-alpha) signaling pathway using the BG1 cell line (AID 743080; calls by dose curve;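 also: BG1 cells stimulated with 17beta-estradiol alongside compound; nearly all actives have a fitted effect of over 25% in size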)
Summary of the method: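 Seeding, 24 h rest, compound transfer from DMSO, 17beta-estradiol addition, 21.5 h incubation, CellTiter-Fluor (30 min, 37 C), then ONE-Glo (30 min, room temperature): this sequence was run on BG1-Luc-4E2 reporter cells.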

[3] = qHTS assay to identify small molecule antagonists of the estrogen receptor alpha (ER-alpha) signaling pathway using the BG1 cell line - cell viability counter screen (AID 743081);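 also: compound given together with 17beta-estradiol as the ER stimulus; nearly all actives have a fitted effect of over 45% in size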
[4] = target: Aromatase (Homo sapiens) (UniProt P11511); test: qHTS assay to identify aromatase inhibitors (AID 743083); also: nearly all actives have a fitted effect of over 55% in size; also: potency is read from the fitted curve at half-maximal effect
Aromatase (Homo sapiens), sequence (P11511 whole entry, looked up): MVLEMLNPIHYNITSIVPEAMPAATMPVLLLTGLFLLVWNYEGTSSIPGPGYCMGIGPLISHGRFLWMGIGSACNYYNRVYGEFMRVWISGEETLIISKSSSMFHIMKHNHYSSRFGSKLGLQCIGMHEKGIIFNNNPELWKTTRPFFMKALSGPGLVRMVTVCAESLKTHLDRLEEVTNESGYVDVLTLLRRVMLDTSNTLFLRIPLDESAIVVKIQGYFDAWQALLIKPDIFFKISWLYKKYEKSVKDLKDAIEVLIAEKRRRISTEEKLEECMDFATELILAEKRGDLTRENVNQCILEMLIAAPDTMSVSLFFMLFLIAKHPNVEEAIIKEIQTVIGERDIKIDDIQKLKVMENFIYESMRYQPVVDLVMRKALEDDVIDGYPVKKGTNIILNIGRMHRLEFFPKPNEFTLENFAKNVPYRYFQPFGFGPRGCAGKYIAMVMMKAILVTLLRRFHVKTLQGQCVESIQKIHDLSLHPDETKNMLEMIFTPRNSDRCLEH

[5] = qHTS assay to identify aromatase inhibitors - cell viability counter screen (AID 743084);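 also: cells stimulated with testosterone during compound exposure; nearly all actives have a fitted effect of over 55% in size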; also: potency is read from the fitted curve at half-maximal effect
[6] = target: Aryl hydrocarbon receptor (Homo sapiens) (UniProt P35869); test: qHTS assay to identify small molecule that activate the aryl hydrocarbon receptor (AhR) signaling pathway (AID 743085); also: nearly all actives have a fitted effect of over 15% in size; also: potency is read from the fitted curve at half-maximal effect;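 as to activation: HG2L7.5c1 human HepG2 liver cells with stably integrated DRE-driven firefly reporter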
Aryl hydrocarbon receptor (Homo sapiens), sequence (P35869 whole entry, looked up): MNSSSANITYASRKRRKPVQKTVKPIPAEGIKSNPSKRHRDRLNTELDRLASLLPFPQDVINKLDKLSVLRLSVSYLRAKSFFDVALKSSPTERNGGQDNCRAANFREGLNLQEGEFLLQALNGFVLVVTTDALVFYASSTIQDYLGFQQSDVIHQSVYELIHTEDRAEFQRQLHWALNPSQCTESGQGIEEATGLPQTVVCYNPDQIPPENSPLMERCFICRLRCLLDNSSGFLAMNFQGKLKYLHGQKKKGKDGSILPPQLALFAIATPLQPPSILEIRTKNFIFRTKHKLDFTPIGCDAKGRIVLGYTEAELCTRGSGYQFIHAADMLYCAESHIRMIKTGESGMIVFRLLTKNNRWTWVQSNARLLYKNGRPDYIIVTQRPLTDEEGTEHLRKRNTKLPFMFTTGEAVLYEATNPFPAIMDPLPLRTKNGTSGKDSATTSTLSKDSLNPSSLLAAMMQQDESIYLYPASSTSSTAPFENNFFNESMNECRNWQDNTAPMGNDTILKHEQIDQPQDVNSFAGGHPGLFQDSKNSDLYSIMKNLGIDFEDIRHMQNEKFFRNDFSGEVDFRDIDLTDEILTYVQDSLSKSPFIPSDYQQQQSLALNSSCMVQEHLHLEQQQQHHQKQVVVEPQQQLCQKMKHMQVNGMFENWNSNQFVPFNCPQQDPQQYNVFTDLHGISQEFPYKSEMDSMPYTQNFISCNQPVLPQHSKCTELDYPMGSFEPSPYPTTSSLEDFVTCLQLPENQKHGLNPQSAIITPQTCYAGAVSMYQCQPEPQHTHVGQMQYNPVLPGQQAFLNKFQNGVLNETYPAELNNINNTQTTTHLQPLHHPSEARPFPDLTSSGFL
Summary of the method: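 Measured in HG2L7.5c1 cells: CellTiter-Fluor signal (30 min incubation, 37C) for viability, then luciferase luminescence (30 min, room temperature). Compound contact time was 24 h at 37C, following a 5 h pre-incubation.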

[7] = qHTS assay to identify small molecule that activate the aryl hydrocarbon receptor (AhR) signaling pathway - cell viability counter screen (AID 743086); also: nearly all actives have a fitted effect of over 45% in size; also: potency is read from the fitted curve at half-maximal effect
Summary of the method: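 Cytotoxicity counter screen: CellTiter-Fluor signal (30 min, 37 C) in 4000 HepG2 cells/well carrying the DRE-luciferase reporter, following 24 h compound exposure at 37 C.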

[8] = target: Peroxisome proliferator-activated receptor gamma (Homo sapiens) (UniProt P37231); test: qHTS assay to identify small molecule agonists of the peroxisome proliferator-activated receptor gamma (PPARg) signaling pathway (AID 743094; active = well fitted activation curve with a large enough effect in the signal ratio in the repeat runs, not every such curve was filed as active; inconclusive = weak or mixed curves, or effect the other way; inactive = no such curve, though single readings can be large or run the other way; the % refers to the signal ratio)
Peroxisome proliferator-activated receptor gamma (Homo sapiens), sequence (P37231 whole entry, looked up): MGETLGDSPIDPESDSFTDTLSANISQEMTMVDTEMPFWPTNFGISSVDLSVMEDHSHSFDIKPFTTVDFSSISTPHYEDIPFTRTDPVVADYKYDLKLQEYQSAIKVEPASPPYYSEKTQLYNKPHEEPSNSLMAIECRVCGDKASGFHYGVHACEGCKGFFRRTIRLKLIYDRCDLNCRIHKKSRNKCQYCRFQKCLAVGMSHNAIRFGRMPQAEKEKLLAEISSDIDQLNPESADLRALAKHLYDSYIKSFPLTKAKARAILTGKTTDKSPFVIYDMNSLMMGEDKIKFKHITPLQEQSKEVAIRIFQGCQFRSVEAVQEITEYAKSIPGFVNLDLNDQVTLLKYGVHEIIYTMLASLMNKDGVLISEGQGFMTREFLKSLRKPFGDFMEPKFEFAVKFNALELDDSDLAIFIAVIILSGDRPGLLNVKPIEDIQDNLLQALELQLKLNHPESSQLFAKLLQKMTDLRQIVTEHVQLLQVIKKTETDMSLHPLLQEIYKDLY
Summary of the method: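 Agonist activity was taken from a beta-lactamase reporter (FRET substrate, 1 h at room temperature) in HEK293H cells carrying a PPARg UAS-bla construct. Compounds in DMSO were incubated 17 h at 37C after a 5 h cell pre-incubation.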

[9] = qHTS assay to identify small molecule phospholipidosis (PLD) inducers (AID 1259344; active = well fitted curve in the direction sought with a large enough effect; inconclusive = small, poorly fitted or top-dose-only effect, or another doubt; inactive = no such curve, though single readings can be large; an effect the other way counts as inactive or inconclusive; also: potency is read from the fitted curve at half-maximal effect)
Summary of the method: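 Accumulated phospholipid, stained red by LipidTOX during 24 h compound treatment of HepG2 cells at 37 C, is quantified from images as pit number and intensity, normalised per cell using Hoechst-stained nuclei.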

[10] = target: Nuclear receptor subfamily 1 group I member 2 (Rattus norvegicus) (UniProt Q9R1A7); test: Rat pregnane X receptor (rPXR) activation by small molecules, qHTS assay (AID 1346983); settings: rPXR luciferase reporter cells, One-Glo luminescence, 24 h; max activation: hits give high values; also: nearly all actives have a fitted effect of over 20% in size; also: potency is read from the fitted curve at half-maximal effect
Nuclear receptor subfamily 1 group I member 2 (Rattus norvegicus), sequence (Q9R1A7 whole entry, looked up): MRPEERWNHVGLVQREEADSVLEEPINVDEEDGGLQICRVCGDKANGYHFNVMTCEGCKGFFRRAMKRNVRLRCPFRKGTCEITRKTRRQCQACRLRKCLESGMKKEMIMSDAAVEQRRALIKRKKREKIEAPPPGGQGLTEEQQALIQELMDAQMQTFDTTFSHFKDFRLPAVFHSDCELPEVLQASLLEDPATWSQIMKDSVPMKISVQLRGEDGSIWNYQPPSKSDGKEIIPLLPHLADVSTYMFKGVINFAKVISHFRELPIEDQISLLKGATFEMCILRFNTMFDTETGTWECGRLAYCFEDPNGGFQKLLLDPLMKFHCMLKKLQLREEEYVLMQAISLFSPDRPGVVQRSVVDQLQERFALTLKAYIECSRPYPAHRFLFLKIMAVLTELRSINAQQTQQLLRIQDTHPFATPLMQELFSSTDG
Summary of the method: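 Luminescent readout (One-Glo luciferase, 30 min room temperature) followed 24 hr compound treatment at 37 C of rPXR cells plated 2,000 per well and preincubated 5hr; qHTS format with compounds delivered in DMSO.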

[11] = target: Nuclear receptor subfamily 1 group I member 2 (Homo sapiens) (UniProt O75469); test: Human pregnane X receptor (PXR) activation by small molecules, qHTS assay (AID 1346985); also: nearly all actives have a fitted effect of over 40% in size
Summary of the method: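 DPX-2 cells (HepG2 co-transfected with a PXR response element and a CYP3A4-promoter luciferase construct) were seeded at 2,000 per well, rested 5 hr at 37C, then exposed to DMSO-dissolved compounds for 24 hr. Activation was read as luciferase luminescence.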

[12] = qHTS assay to identify small molecule antagonists of the thyroid receptor (TR) signaling pathway - cell viability counter screen (AID 743064); also: nearly all actives have a fitted effect of over 50% in size; also: potency is read from the fitted curve at half-maximal effect
Summary of the method: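 Counter screen for cytotoxicity: compound plus T3 (1 nM final) on GH3.TRE-Luc cells, 23.5 h at 37 °C, then fluorescence viability readout with CellTiter-Fluor.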

[13] = test system: thyroid hormone receptor (rat, GH3 cells); test: qHTS assay to identify small molecule agonists of the thyroid receptor (TR) signaling pathway (AID 743066; calls by dose curve)
[14] = target: Estrogen receptor (Homo sapiens) (UniProt P03372); test: qHTS assay to identify small molecule antagonists of the estrogen receptor alpha (ER-alpha) signaling pathway (AID 743069; active = well fitted curve in the direction sought with a large enough effect in the signal ratio in the repeat runs, not every such curve was filed as active; inconclusive = weak or mixed curves, or effect the other way; inactive = no such curve, though single readings can be large or run the other way; the % refers to the signal ratio; also: potency is read from the fitted curve at half-maximal effect)
Estrogen receptor (Homo sapiens), sequence (P03372 whole entry, looked up): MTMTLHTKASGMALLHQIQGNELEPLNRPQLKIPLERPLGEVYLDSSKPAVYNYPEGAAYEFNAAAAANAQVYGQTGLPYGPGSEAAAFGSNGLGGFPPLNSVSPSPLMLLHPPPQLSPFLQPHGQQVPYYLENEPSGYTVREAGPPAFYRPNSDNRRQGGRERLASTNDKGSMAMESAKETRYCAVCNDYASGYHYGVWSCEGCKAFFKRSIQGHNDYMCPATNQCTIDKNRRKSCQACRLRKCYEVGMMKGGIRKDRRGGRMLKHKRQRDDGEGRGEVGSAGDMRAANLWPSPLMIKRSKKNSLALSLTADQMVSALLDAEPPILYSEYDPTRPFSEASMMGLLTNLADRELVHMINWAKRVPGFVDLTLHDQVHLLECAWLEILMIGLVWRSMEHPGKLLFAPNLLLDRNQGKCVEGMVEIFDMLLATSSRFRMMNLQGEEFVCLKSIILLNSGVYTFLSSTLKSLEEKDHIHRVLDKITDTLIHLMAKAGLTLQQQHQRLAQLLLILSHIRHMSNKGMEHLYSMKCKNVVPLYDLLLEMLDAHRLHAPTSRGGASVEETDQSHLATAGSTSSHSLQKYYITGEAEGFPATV
Summary of the method: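 Fluorescence intensity from a beta-lactamase FRET substrate served as the read-out. Cells: HEK293 with stably integrated ER-alpha-UAS-bla reporter. Agonist 17beta-estradiol was co-added with compounds; incubation 18 hr at 37C, substrate 2 hr at room temperature.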

[15] = target: Estrogen receptor (Homo sapiens) (UniProt P03372); test: qHTS assay to identify small molecule agonists of the estrogen receptor alpha (ER-alpha) signaling pathway (AID 743075; calls by dose curve; also: potency is read from the fitted curve at half-maximal effect)
[16] = target: Estrogen receptor (Homo sapiens) (UniProt P03372); test: qHTS assay to identify small molecule agonists of the estrogen receptor alpha (ER-alpha) signaling pathway using the BG1 cell line (AID 743079); settings: BG1Luc4E2 cells, ERE-luciferase agonist, 22 h; activation: at 70.3 µM (top of the series); also: nearly all actives have a fitted effect of over 20% in size; also: potency is read from the fitted curve at half-maximal effect
[17] = qHTS assay to identify small molecule antagonists of the thyroid receptor (TR) signaling pathway (AID 743065); also: nearly all actives have a fitted effect of over 55% in size; also: potency is read from the fitted curve at half-maximal effect
Summary of the method: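 Antagonism measured as loss of luciferase signal in GH3 cells stably carrying a TRE-luciferase reporter, co-treated with compound and T3 (1 nM final) for 23.5 h at 37 C. Viability was read in the same well by CellTiter-Fluor.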

[18] = target: Nuclear receptor subfamily 1 group I member 2 (Homo sapiens) (UniProt O75469); test: CYP3A4 induction through human pregnane X receptor (PXR) by small molecules, qHTS assay (AID 1346984); also: nearly all actives have a fitted effect of over 40% in size
Summary of the method: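 Read-out is luminescence after One-Glo addition, following a 3 hr, 37C incubation with Luciferin-IPA CYP3A4 substrate (3uM final). Before that, compounds were on DPX-2 cells (HepG2 co-transfected with PXR element plus CYP3A4-promoter luciferase) for 24 hr at 37C.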
% is scaled to controls: 0 for no effect and ±100 for the full control effect.

C#C[C@]1(O)CC[C@H]2[C@@H]3CCC4=C(CCC(=O)C4)[C@H]3CC[C@@]21C
inactive: Potency [1] | Potency [2] | Potency [3] | Potency [4] | Potency [5] | Potency [6] | Potency [7] | Potency [8] | Potency [9] | max activation [10] 5.01% | Potency [11]

CCC[C@@H]1C[C@@H](C(=O)N[C@@H]([C@H]2O[C@H](SC)[C@H](O)[C@@H](O)[C@H]2O)[C@H](C)Cl)N(C)C1
inactive: Potency [12] | Potency [13] | Potency [14] | Potency [1] | Potency [15] | Potency [16] | Potency [2] | Potency [3] | Potency [4] | Potency [5] | Potency [6] | Potency [7] | Potency [8] | Potency [9] | max activation [10] 7.71% | Potency [11]

COCC(=O)Nc1cc(Sc2ccccc2)ccc1N=C(NC(=O)OC)NC(=O)OC
inactive: Potency [13] | Potency [14] | Potency [1] | Potency [15] | Potency [16] | Potency [3] | Potency [4] | Potency [5] | Potency [7] | Potency [8] | Potency [9] | max activation [10] 86.6% | Potency [11]
active: Potency [17] 23.7 µM

CC(C)(S)[C@@H](N)C(=O)O
inactive: Potency [17] | Potency [13] | Potency [1] | Potency [3] | Potency [4] | Potency [5] | Potency [6] | Potency [7] | Potency [8] | Potency [9] | max activation [10] -3.13% | Potency [11]

COC(=O)C1=C(C#N)NC(C)=C(C(=O)OC(C)C)C1c1cccc([N+](=O)[O-])c1 (stereo unspecified)
inactive: Potency [1] | Potency [15] | Potency [16] | Potency [2] | Potency [3] | Potency [6] | Potency [9]
active: Potency [4] 29.8 µM | Potency [10] 7.94 µM

CC(=O)O[C@]1(C(C)=O)CC[C@H]2[C@@H]3CCC4=CC(=O)CC[C@]4(C)[C@@]3(F)[C@@H](O)C[C@@]21C
inactive: Potency [17] | Potency [13] | Potency [1] | Potency [3] | Potency [4] | Potency [5] | Potency [6] | Potency [7] | Potency [9] | Potency [11]
active: Potency [16] 2.66 µM | Potency [10] 3.55 µM

CSc1nc2cc(Oc3cccc(Cl)c3Cl)c(Cl)cc2[nH]1
active: Potency [12] 13.3 µM | Potency [17] 8.41 µM | Potency [1] 23.9 µM | Potency [4] 23.7 µM
inactive: Potency [5] | Potency [7] | Potency [8] | Potency [9] | max activation [10] -0.842%

COc1ccc2c(c1)N(C[C@H](C)CN(C)C)c1ccccc1S2
active: Potency [12] 4.52 µM | Potency [17] 10.1 µM | Potency [9] 8.91 µM
inactive: Potency [13] | Potency [14] | Potency [1] | Potency [15] | Potency [16] | Potency [2] | Potency [3] | Potency [8] | max activation [10] -5.19%

CO[C@H]1C[C@H](O[C@@H]2/C(C)=C/C[C@@H]3C[C@@H](C[C@]4(CC[C@H](C)[C@@H](C5CCCCC5)O4)O3)OC(=O)[C@@H]3C=C(C)/C(=N/O)[C@H]4OC/C(=C\C=C\[C@@H]2C)[C@]43O)O[C@@H](C)[C@@H]1O
inactive: Potency [1] | Potency [3] | Potency [4] | Potency [5] | Potency [6] | Potency [7] | Potency [9] | max activation [10] -0.144% | Potency [11]

CCc1ccc(S(=O)(=O)O)cc1
inactive: Potency [17] | Potency [13] | Potency [1] | Potency [3] | Potency [4] | Potency [5] | Potency [7] | Potency [8] | Potency [9] | max activation [10] -0.665% | Potency [11]
active: Potency [15] 4.77 µM [inconclusive] | Potency [16] 0.298 µM | Potency [6] 11.9 µM

CCOC(=O)Oc1c(OC)cc(C(=O)O[C@@H]2C[C@@H]3CN4CCc5c([nH]c6cc(OC)ccc56)[C@H]4C[C@@H]3[C@H](C(=O)OC)[C@H]2OC)cc1OC
inactive: Potency [12] | Potency [13] | Potency [1] | Potency [3] | Potency [7] | Potency [9] | max activation [10] -0.121%

COc1c(O[C@@H]2O[C@H](CO)[C@@H](O)[C@H](O)[C@H]2O)cc2c(c1OC)-c1ccc(SC)c(=O)cc1[C@@H](NC(C)=O)CC2
inactive: Potency [17] | Potency [13] | Potency [1] | Potency [3] | Potency [4] | Potency [5] | Potency [6] | Potency [7] | Potency [8] | Potency [9] | max activation [10] -2.99% | Potency [11]

CCN(CC)CCOc1ccc2nc(N(C)C)sc2c1
active: Potency [16] 26.6 µM
inactive: Potency [12] | Potency [17] | Potency [13] | Potency [14] | Potency [1] | Potency [15] | Potency [3] | Potency [4] | Potency [5] | Potency [8] | Potency [9] | max activation [10] 2.91%

CC[C@@]1(O)C[C@H](O[C@H]2C[C@H](N(C)C)[C@H](O[C@H]3C[C@H](O)[C@H](O[C@H]4CCC(=O)[C@H](C)O4)[C@H](C)O3)[C@H](C)O2)c2c(cc3c(c2O)C(=O)c2c(O)cccc2C3=O)[C@H]1C(=O)OC
active: Potency [14] 6.01 µM [inconclusive] | Potency [16] 2.98 µM | Potency [4] 2.66 µM | Potency [5] 26.6 µM | Potency [7] 0.668 µM
inactive: Potency [1] | Potency [9] | max activation [10] -18.5% | Potency [11]

O=C(O)CC/C=C\CC[C@@H]1[C@@H](N2CCCCC2)[C@@H](O)C[C@@H]1OCc1ccc(-c2ccccc2)cc1
inactive: Potency [12] | Potency [17] | Potency [13] | Potency [14] | Potency [1] | Potency [15] | Potency [16] | Potency [2] | Potency [3] | Potency [4] | Potency [5] | Potency [6] | Potency [7] | Potency [8] | Potency [9] | Potency [18] | Potency [11]

NC(=O)Oc1ccc(Cc2ccccc2)cc1
active: Potency [15] 26.8 µM [activator] | Potency [16] 21.1 µM
inactive: Potency [17] | Potency [13] | Potency [14] | Potency [1] | Potency [3] | Potency [4] | Potency [5] | Potency [6] | Potency [7] | Potency [8] | Potency [9] | max activation [10] -0.809% | Potency [11]
